Experimental data: PubChem BioAssay AID525 (The Scripps Research Institute Molecular Screening Center, 2006)
Among all 65,000 compounds or so, about 360 (0.55%) were called active.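 How the source made its calls: active means inhibition above the mean inhibition of all tested compounds plus 3 SD (cut at about 48% in these data); inactive means the rest.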 The sample as a whole holds a higher share of actives than the screen did.

biological target: Steroidogenic factor 1 (Homo sapiens) (UniProt Q13285); experiment: inhibitors of human SF-1, primary screen, cell-based, CHO-K1, Gal4-SF-1 LBD, luciferase luminescence (AID 525); details: CHO-K1 Gal4-SF-1 LBD luciferase reporter; at 10 µM; stronger effect = higher value;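 further: 0% = SF-1 transfected cells with DMSO and 100% = mock-transfected cells lacking SF-1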
Sequence (Q13285 whole entry, looked up, the tested form may be a part): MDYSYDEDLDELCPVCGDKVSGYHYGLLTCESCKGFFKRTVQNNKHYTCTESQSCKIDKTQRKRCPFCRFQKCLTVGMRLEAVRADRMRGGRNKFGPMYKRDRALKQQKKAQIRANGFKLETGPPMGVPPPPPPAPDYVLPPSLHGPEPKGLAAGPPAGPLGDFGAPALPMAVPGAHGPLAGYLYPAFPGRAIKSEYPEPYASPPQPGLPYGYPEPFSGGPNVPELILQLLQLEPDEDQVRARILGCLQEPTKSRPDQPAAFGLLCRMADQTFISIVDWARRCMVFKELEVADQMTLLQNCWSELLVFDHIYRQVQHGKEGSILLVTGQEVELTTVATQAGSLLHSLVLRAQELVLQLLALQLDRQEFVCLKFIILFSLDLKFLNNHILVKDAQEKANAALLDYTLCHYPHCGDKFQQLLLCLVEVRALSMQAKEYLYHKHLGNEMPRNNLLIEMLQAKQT

inhibition, active:
CC[C@H]1CN2CCc3cc(OC)c(OC)cc3[C@@H]2C[C@@H]1C[C@H]1NCCc2cc(OC)c(OC)cc21 96%
CC[C@]1(O)C[C@@H]2CN(CCc3c([nH]c4ccccc34)[C@@](C(=O)OC)(c3cc4c(cc3OC)N(C)[C@H]3[C@@](O)(C(=O)OC)[C@H](OC(C)=O)[C@]5(CC)C=CCN6CC[C@]43[C@@H]65)C2)C1 73.1%
Fc1ccc2[nH]c3c(N4CCSCC4)ncnc3c2c1 58.1%
CC1CCCCN1S(=O)(=O)c1ccc(C(=O)Nc2nnc(-c3cccs3)o2)cc1 (stereo not drawn) 49.4%
O=C(Oc1ccc(-c2nc(-c3ccccn3)no2)cc1)c1ccccc1 49.6%
O=C(OC1CCOC1=O)c1ccc(-c2nc3ccccc3s2)s1 (stereo not drawn) 59.9%
c1c2c(cc3sc(N4CCCCC4)nc13)OCCO2 71.4%
CC[C@]1(O)CC2CN(CCc3c([nH]c4ccccc34)[C@@](C(=O)OC)(c3cc4c(cc3OC)N(C=O)[C@H]3[C@@](O)(C(=O)OC)[C@H](OC(C)=O)[C@]5(CC)C=CCN6CC[C@]43[C@@H]65)C2)C1 (stereo partly drawn) 73.8%
COc1ccc(OC)c(Nc2nc(-c3ccc(O)c(O)c3)cs2)c1 85.3%
CCNC(=O)CCc1nc(-c2ccc(C(C)(C)C)cc2)no1 86.4%
CCOc1ccc(-c2nnc(-c3ccco3)o2)cc1 48%

inhibition, inactive:
Cc1cccc(NC(=O)CSC(N)=O)c1C 9.5%
COc1ccc(-n2ncc3c(N4CCc5ccccc54)ncnc32)cc1 -59.8%
COc1ccccc1N1CC(O)=C(c2nc3ccccc3s2)C1=N -13.3%
Fc1ccc2nc(Nc3nc4c(s3)CCCC4)sc2c1 -90%
O=C(CN1C(=O)COc2ccccc21)Nc1ccc(F)cc1 8.5%
CCOC(=O)CNC(=O)CSc1nnc(-c2cccc(OC)c2)n1CC 12.5%
COc1cccc(N(CC(=O)NC2CCCC2)C(=O)Cn2nnc(-c3ccc(C)cc3)n2)c1 -13.3%
NC(=O)C1CC=CCC1C(=O)OCC(Cl)=C(Cl)Cl (stereo not drawn) 38.2%
O=C(NCCc1ccc(Cl)cc1)C1CC(=O)N(C2CCCCC2)C1 (stereo not drawn) -13.3%
CCOC(=O)Cc1csc(NC(=O)C(C)(C)C)n1 -20.2%
COC(=O)c1cc(C(=O)CSc2nc(C)cc(C)n2)ccc1O 11.2%
COc1ccc(N2C(=O)C3CCCN3C2c2cc(OC)c(OC)cc2OC)cc1 (stereo not drawn) 2.8%
CCn1c(CSc2nncn2-c2ccc(OC)cc2)nc2cc(S(=O)(=O)N(C)C)ccc21 -10.1%
COc1cccc(OC)c1C(=O)Nc1nnc(C(C)C)s1 5.1%
O=C(CSc1nnc2ccccn12)c1ccccc1 -55.3%
COCc1cc(C)nc(SCC(=O)Nc2cccc(C)c2)c1C#N 2.8%
C=C(C)CSc1nc(N)c2c3c(sc2n1)CCC3 -51.4%
Cc1cccc(-c2noc(-c3ccc(F)cc3)n2)c1 -77.6%
Cc1cc(C)c(NC(=O)CS(=O)CC(=O)Nc2cccnc2)c(C)c1 (stereo not drawn) 2.2%
O=C(CSc1nnc(-c2c[nH]c3ccccc23)n1-c1ccc(F)cc1)NCc1ccco1 -15.6%
CC(C)(C)NC(=O)C(c1ccco1)N(Cc1ccc2c(c1)OCO2)C(=O)Cn1nnc2ccccc21 (stereo not drawn) -8.6%
Brc1cccc(-c2nnc3n2CCC3)c1 3.8%
COc1ccc(-c2cn3ccsc3n2)cc1 -53.3%
O=C(Nc1ccc(-c2nnc(-c3ccccc3)o2)cc1)C1CCCO1 (stereo not drawn) -65.9%
O=C(Cn1cnc2c(cnn2-c2ccccc2)c1=O)NCc1ccccc1 -70.3%
C=CCN(c1ccc(C(N)=O)cc1)S(C)(=O)=O -14.5%
O=C(NCc1ccccc1)C1C(=O)N(Cc2ccccc2)C(=O)C1C1(O)CCCC1 (stereo not drawn) 4.4%
Cc1ccc(OCC(=O)Nc2ccc(-c3nnc(-c4ccco4)o3)cc2)cc1 -65.5%
COc1cc2cc(CN(CCN3CCCC3)C(=O)Nc3ccccc3Cl)c(=O)[nH]c2cc1OC 8.5%
CC(=O)c1c(N2CCOCC2)nc(=S)n(Cc2ccccc2)c1C 4.9%
Cc1ccc(-c2nnc(SC(C)C#N)n2N)cc1 (stereo not drawn) -9.5%
CC1CCCN(Cc2nc3c(c(=O)n(C)c(=O)n3C)n2CC(=O)c2ccccc2)C1 (stereo not drawn) -26.7%
O=C(Nc1ccc(Cl)cn1)c1cnn2cccnc12 -63.8%
CCC(=O)N1CCN=C1SCc1ccc(F)cc1 -14.3%
O=C(Nn1cnc2ccccc2c1=O)c1ccc(F)cc1Cl -64.7%
CCCCOc1ccc(-c2nnc(-c3ccco3)o2)cc1 -23.7%
C/C(=N\O)C1(C)N(O)C(C)(C)C(c2ccc(Br)cc2)=[N+]1[O-] (stereo not drawn) 8.5%
CCOC(=O)c1sc(N(Cc2ccccc2)C(=O)CN2C(=O)CN(C)C2=O)nc1C 3.4%
O=C(CN1C(=O)C2C3C=CC(C3)C2C1=O)NCC1COc2ccccc2O1 (stereo not drawn) -7.1%
CC1CN(C2CCCCC2)c2nc3c(c(=O)n(C)c(=O)n3C)n2C1 (stereo not drawn) -1.7%
CC(=O)c1c(N2CCOCC2)nc(=S)n(-c2cc(C)ccc2C)c1C -0.4%
COc1ccc(N2CCN(C(=O)CSc3ncnc4c3cnn4-c3ccc(OC)cc3)CC2)cc1 -9%
COc1ccc(C)c2sc(=NC(=O)c3ccc(C#N)cc3)n(C)c12 -42.4%
CC(=O)c1cc(C#N)c(SCC(=O)C(C)(C)C)nc1C -57.1%
C/C(=C\c1ccco1)C1Nc2cccc3cccc(c23)N1 1.5%
COc1cccc(-c2nc3n(n2)C(c2ccccc2Cl)C(C(N)=O)=C(C)N3)c1 (stereo not drawn) 17.2%
COc1ccc(C(CC(=O)O)NC(=O)Cc2ccccc2)cc1 (stereo not drawn) 10.8%
CC1CN(c2cc(=O)n(Cc3ccc(F)cc3)c(=O)[nH]2)CC(C)O1 (stereo not drawn) -7.1%
CCOC(=O)[C@H]1CCC[C@@H](NS(=O)(=O)c2ccc(NC(C)=O)cc2)C1 -18.3%
Cc1noc(NS(=O)(=O)c2ccc(N3CC(O)=C(c4ccccc4)C3=N)cc2)c1C 10.1%
O=C(NCCN1C(=O)C2C3C=CC(C3)C2C1=O)Nc1ccccn1 (stereo not drawn) -7.6%
CC12CN(Cc3ccccc3)CC(C)(CN(Cc3ccccc3)C1)C2=NO 25.5%
Cn1nnc2cc(C(=O)NCCC3=CCCCC3)ccc21 -49.9%
COC(=O)c1c(NC(=O)c2cccs2)sc2c1CCCC2 -28.2%
CCOc1ccccc1NC(=O)CCc1ccc(C)o1 14.7%
CN(C(=O)c1ccccn1)c1nnc(-c2ccccn2)s1 -56.6%
O=C(Nc1ccc(NC(=O)c2cccs2)cn1)c1ccco1 -73.3%
CCC(=O)Nc1cccc(NC(=O)CSc2nnc(-c3ccc(NS(C)(=O)=O)cc3)n2C)c1 -2.4%
O=C(OCC(=O)c1cccs1)C1=COCCO1 -24.5%
O=C(Cn1cc2c(n1)CCCCC2)NCCN1CCOCC1 8.1%
O=C(O)C1CCCN(S(=O)(=O)c2cccc3cccnc23)C1 (stereo not drawn) -5.7%
Cc1cc(/C=N/n2cnnc2)c(C)n1-c1ccc2ncccc2c1 2.6%
CCCCCCOC(=O)NCC(O)c1ccccc1 (stereo not drawn) -52.5%
Cc1nnc(SCC(=O)N(C(C)C)C(C)C)nc1C 3.3%
COC(=O)c1ccc(NC(=O)C(C)N2C(=O)c3ccccc3C2=O)cc1 (stereo not drawn) -11.5%
Cc1noc(/C=C/N(C)C)c1S(=O)(=O)N1CCCC(C(=O)NCc2ccco2)C1 (stereo not drawn) 15%
CCOC(=O)C1=C(C)N=c2s/c(=C\C(=O)OC)c(=O)n2C1c1ccc(OC)cc1 (stereo not drawn) -6.9%
CCn1c(CNc2ccc(OC)cc2)nnc1SCC(=O)c1ccc(OC)cc1 9.6%
O=C(COc1ncnc2ccccc12)NC(=O)NCc1ccccc1 2.4%
CCN(CC)c1ccc(C(=O)OCC(=O)c2ccco2)cc1 -53.6%
NC(=O)CCCC1=NS(=O)(=O)c2ccccc2N1 10.1%
Cc1[nH]c2ccc(S(N)(=O)=O)cc2c1C -22.2%
COC(=O)N1CN(C(=O)OC)CN(C(=O)OC)C1 -1.7%
Cc1cccc(NC(=O)c2ccc3ccccc3n2)n1 -98.6%
COc1ccc(CCN2CNc3c(c(=O)n(C)c(=O)n3C)C2)cc1OC -1.5%
COc1ccc(N2C(=O)CCC(C(=O)Nc3ccccn3)C2c2ccc(OC)c(OC)c2)cc1 (stereo not drawn) -11%
COc1ccc(C2=NOC(C(=O)NCc3ccco3)C2)cc1OC (stereo not drawn) -23.3%
Cc1cc2nc(-c3ccc(NC(=O)c4cccnc4)cc3)oc2cc1C -54.8%
OCCCNC(c1ccccc1)c1ccc(O)cc1 (stereo not drawn) -6.6%
N/C(=N\c1nc2ccccc2o1)NC(=O)C(Cc1ccccc1)N1C(=O)c2ccccc2C1=O (stereo not drawn) 0.7%
CCCCOc1ccc(-c2ncc(C(=O)OCC)c(N)n2)cc1 -49.8%
COC(=O)c1sc(NC(=O)c2csc3c2CCCC3)nc1C -50.9%
